Results published in PubChem BioAssay (Tox21).
“And” between values parts separate entries of the source, which are not always exact repeats. Equal entries are not always repeated. Results filed as inconclusive are left out. Some compounds were tested as several samples or in several runs, with calls that do not always agree. The source made the active and inactive calls. Calls follow the shape of the dose curve; as a rule, active = well fitted curve in the direction sought with a large enough effect in the repeat runs; inconclusive = weak or mixed curves; inactive = no such curve, though single readings can be large; an effect the other way counts as inactive or inconclusive.

Key:
[1] = A CellTox Green Cytotoxicity Assay to monitor cytotoxicity in HEK293 cells - 24 hour (AID 1224875); also: series mostly up to about 77 µM; nearly all actives have a fitted effect of over 45% in size
In short: (§1)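 Cells (HEK293, 600/well) and dye reagent are dispensed together. After 5 h at 37 C, 23 nL compound is pinned in. Plates stay at 37 C for 40 h with fluorescence read at 0h, 8h, 16h, 24h, 32h and 40h.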

[2] = A CellTox Green Cytotoxicity Assay to monitor cytotoxicity in HepG2 cells - 16 hour (AID 1224876); also: nearly all actives have a fitted effect of over 45% in size
In short: (§2)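 Cells and non-lytic dye reagent are dispensed together (600 HepG2 cells/well) and incubated 5 h before DMSO compound transfer. Kinetic fluorescence is then recorded in the same wells during 40 h at 37 C.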

[3] = qHTS RealTime-Glo MT Cell Viability Assay in HepG2 cells - 32 hour (AID 1224877); also: nearly all actives have a fitted effect of over 55% in size
In short: (§3)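 Cells + NanoLuc/prosubstrate dispensed (600 cells/well) → 5 h at 37 C/5% CO2 → compounds in DMSO transferred → 40 h incubation at 37 C, luminescence read at 0, 8, 16, 24, 32, 40 h.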

[4] = A CellTox Green Cytotoxicity Assay to monitor cytotoxicity in HepG2 cells - 24 hour (AID 1224878); also: nearly all actives have a fitted effect of over 45% in size
In short: as §2

[5] = A CellTox Green Cytotoxicity Assay to monitor cytotoxicity in HepG2 cells - 40 hour (AID 1224879); also: nearly all actives have a fitted effect of over 40% in size; also: potency is read from the fitted curve at half-maximal effect
In short: as §2

[6] = qHTS RealTime-Glo MT Cell Viability Assay in HEK293 cells - 0 hour (AID 1224880); also: top concentration of the series differs between compounds; nearly all actives have a fitted effect of over 45% in size
In short: (§4)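 Real-time viability in HEK293: signal arises when living cells convert a prosubstrate for NanoLuc in the medium, so luminescence tracks viable cell number. Compound (23 nL, DMSO) added 5 h post-seeding; kinetic reads at 0–40 h, 37 C.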

[7] = A CellTox Green Cytotoxicity Assay to monitor cytotoxicity in HEK293 cells - 32 hour (AID 1224881); also: nearly all actives have a fitted effect of over 40% in size
In short: as §1

[8] = A CellTox Green Cytotoxicity Assay to monitor cytotoxicity in HepG2 cells - 0 hour (AID 1224882); also: nearly all actives have a fitted effect of over 35% in size
In short: as §2

[9] = A CellTox Green Cytotoxicity Assay to monitor cytotoxicity in HepG2 cells - 32 hour (AID 1224883); also: nearly all actives have a fitted effect of over 50% in size
In short: as §2

[10] = A CellTox Green Cytotoxicity Assay to monitor cytotoxicity in HEK293 cells - 8 hour (AID 1224884); also: nearly all actives have a fitted effect of over 35% in size; also: potency is read from the fitted curve at half-maximal effect
In short: as §1

[11] = qHTS RealTime-Glo MT Cell Viability Assay in HepG2 cells - 16 hour (AID 1224885); also: nearly all actives have a fitted effect of over 50% in size
In short: as §3

[12] = qHTS RealTime-Glo MT Cell Viability Assay in HEK293 cells - 24 hour (AID 1224886); also: nearly all actives have a fitted effect of over 50% in size; also: potency is read from the fitted curve at half-maximal effect
In short: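 Tox21 10K qHTS, HEK293, 600 cells/well, RealTime-Glo reagent co-dispensed with cells; 5 h preincubation, compound by pintool, 37 C, luminescence at 0–40 h.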

[13] = qHTS RealTime-Glo MT Cell Viability Assay in HEK293 cells - 8 hour (AID 1224887); also: top concentration of the series differs between compounds; nearly all actives have a fitted effect of over 50% in size
In short: as §4

[14] = A CellTox Green Cytotoxicity Assay to monitor cytotoxicity in HEK293 cells - 16 hour (AID 1224888); also: nearly all actives have a fitted effect of over 35% in size
In short: as §1

[15] = qHTS RealTime-Glo MT Cell Viability Assay in HepG2 cells - 0 hour (AID 1224889); also: nearly all actives have a fitted effect of over 50% in size
In short: as §3

[16] = A CellTox Green Cytotoxicity Assay to monitor cytotoxicity in HepG2 cells - 8 hour (AID 1224890); also: nearly all actives have a fitted effect of over 45% in size
In short: as §2

[17] = qHTS assay to identify small molecule antagonists of the estrogen receptor alpha (ER-alpha) signaling pathway using the BG1 cell line in the presence of 0.1 nM 17-beta-estradiol - cell viability counter screen (AID 1259241); also: nearly all actives have a fitted effect of over 40% in size
In short: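 In this screen, hormone-deprived VM7Luc4E2 cells were seeded at 4,000 per well, dosed with compound and 0.1 nM estradiol final, and incubated 22 hr at 37C and 5% CO2; fluorogenic live-cell protease signal reported viability.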

[18] = qHTS assay to identify small molecule antagonists of the androgen receptor (AR) signaling pathway using the MDA cell line in the presence of 0.5 nM R1881 - cell viability counter screen (AID 1259242); also: nearly all actives have a fitted effect of over 45% in size
In short: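 Steps: plate MDA-kb2 cells, rest 5 hr at 37C without CO2; pin in compounds in DMSO; add R1881 to 0.5 nM final; incubate 16 hr; add CellTiter-Fluor, 30 min; read fluorescence.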

[19] = target: Estrogen receptor (Homo sapiens) (UniProt P03372); test: qHTS assay to identify small molecule antagonists of the estrogen receptor alpha (ER-alpha) signaling pathway using the BG1 cell line in the presence of 0.1 nM 17-beta-estradiol (AID 1259244); also: nearly all actives have a fitted effect of over 50% in size
In short: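 Antagonist mode: compounds in DMSO are pinned onto VM7Luc4E2 reporter cells, 0.1 nM final 17beta-estradiol is added, and after 22 h at 37C luciferase luminescence is measured with ONE-Glo.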

[20] = target: Androgen receptor (Homo sapiens) (UniProt P10275); test: qHTS assay to identify small molecule antagonists of the androgen receptor (AR) signaling pathway using the MDA cell line in the presence of 0.5 nM R1881 (AID 1259243); also: nearly all actives have a fitted effect of over 50% in size; also: potency is read from the fitted curve at half-maximal effect
In short: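 Stably transfected MDA-kb2 cells express luciferase from an MMTV promoter bearing both AR and GR response elements. Compounds plus 0.5 nM R1881 (final) were incubated 16 hr at 37C without CO2, then luminescence measured.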

Measured: Potency

Chain of Androgen receptor (Homo sapiens) (P10275 whole entry, looked up): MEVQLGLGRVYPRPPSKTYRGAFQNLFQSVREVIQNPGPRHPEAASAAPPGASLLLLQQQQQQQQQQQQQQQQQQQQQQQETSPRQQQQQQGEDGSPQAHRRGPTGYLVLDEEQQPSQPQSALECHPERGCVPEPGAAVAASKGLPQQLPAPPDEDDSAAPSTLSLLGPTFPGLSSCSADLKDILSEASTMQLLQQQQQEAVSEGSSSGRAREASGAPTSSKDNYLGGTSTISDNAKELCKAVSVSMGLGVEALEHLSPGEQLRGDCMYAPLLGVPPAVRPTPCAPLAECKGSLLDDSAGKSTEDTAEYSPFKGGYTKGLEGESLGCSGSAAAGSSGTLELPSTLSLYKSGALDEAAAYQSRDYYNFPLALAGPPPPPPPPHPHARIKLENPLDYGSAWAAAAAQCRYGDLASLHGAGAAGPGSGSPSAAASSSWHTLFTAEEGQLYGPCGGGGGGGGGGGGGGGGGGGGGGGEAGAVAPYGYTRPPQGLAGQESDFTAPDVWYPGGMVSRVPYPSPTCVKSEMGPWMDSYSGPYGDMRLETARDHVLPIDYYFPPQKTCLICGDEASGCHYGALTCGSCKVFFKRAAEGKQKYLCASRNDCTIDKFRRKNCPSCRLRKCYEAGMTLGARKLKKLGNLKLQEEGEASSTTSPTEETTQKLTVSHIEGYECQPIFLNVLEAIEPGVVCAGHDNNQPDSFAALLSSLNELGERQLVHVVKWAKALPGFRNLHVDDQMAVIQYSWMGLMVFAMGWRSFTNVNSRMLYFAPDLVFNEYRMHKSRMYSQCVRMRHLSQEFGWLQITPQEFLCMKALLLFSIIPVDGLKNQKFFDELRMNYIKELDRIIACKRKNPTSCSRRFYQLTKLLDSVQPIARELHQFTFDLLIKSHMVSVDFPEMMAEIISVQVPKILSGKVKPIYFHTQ
Chain of Estrogen receptor (Homo sapiens) (P03372 whole entry, looked up): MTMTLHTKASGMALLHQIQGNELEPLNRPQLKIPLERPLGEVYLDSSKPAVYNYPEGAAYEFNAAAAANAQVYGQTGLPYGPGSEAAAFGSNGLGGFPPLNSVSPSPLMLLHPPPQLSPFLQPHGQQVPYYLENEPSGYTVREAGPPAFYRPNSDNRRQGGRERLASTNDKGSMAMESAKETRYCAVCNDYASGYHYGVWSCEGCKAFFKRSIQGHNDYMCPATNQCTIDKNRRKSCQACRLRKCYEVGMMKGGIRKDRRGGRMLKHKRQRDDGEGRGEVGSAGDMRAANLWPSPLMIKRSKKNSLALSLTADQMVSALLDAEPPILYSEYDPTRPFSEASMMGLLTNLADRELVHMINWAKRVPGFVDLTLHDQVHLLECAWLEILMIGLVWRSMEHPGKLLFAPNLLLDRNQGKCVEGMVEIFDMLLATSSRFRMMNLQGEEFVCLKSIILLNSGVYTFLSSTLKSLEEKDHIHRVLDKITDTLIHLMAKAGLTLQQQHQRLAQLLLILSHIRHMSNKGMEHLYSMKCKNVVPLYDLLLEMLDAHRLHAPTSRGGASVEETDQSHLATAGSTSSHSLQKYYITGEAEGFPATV

NCCc1ccc(O)cc1
not listed: [20]
inactive: all other assays above

O=C1CCCN1
not listed: [20]
inactive: all other assays above

CN(N=O)c1ccccc1
not listed: [20]
inactive: all other assays above

CC(C#N)CCC#N (stereo unspecified)
not listed: [20]
inactive: all other assays above

CCNc1nc(NC(C)(C)C)nc(SC)n1
active: [12] 43.1 µM
not listed: [18] | [20]
inactive: all other assays above

OC(O)C(Cl)(Cl)Cl
not listed: [18] | [19] | [20]
inactive: all other assays above

CCCN(CCC)N=O
not listed: [18] | [20]
inactive: all other assays above

O=C(NC(=O)c1c(F)cccc1F)Nc1cc(Cl)c(OC(F)(F)C(F)C(F)(F)F)cc1Cl (stereo unspecified)
active: [20] 19.3 µM and 26.6 µM
inactive: all other assays above

CC(C)=C[C@@H]1[C@@H](C(=O)OCc2coc(Cc3ccccc3)c2)C1(C)C
not listed: [20]
inactive: all other assays above

O=S(=O)(c1ccc(Cl)cc1)c1cc(Cl)c(Cl)cc1Cl
not listed: [18] | [19] | [20]
inactive: all other assays above

CC1OC(C)OC(C)O1 (stereo unspecified)
not listed: [19] | [20]
inactive: all other assays above

[O-][Cl+2]([O-])O
not listed: [18] | [20]
inactive: all other assays above

Cc1ccc([N+](=O)[O-])cc1C
not listed: [18] | [20]
inactive: all other assays above

Cc1cc(-c2cc(C)c(N)c(C)c2)cc(C)c1N
not listed: [20]
inactive: all other assays above

CN=C=S
not listed: [20]
inactive: all other assays above

O=[N+]([O-])c1ccccc1
not listed: [20]
inactive: all other assays above

Cc1cccc([N+](=O)[O-])c1
not listed: [18] | [20]
inactive: all other assays above

CN(C)N=O
not listed: [19] | [20]
inactive: all other assays above

CCC(C)(CC)c1cc(NC(=O)c2c(OC)cccc2OC)on1
not listed: [18] | [19] | [20]
inactive: all other assays above

CCCCCOC(=O)c1ccccc1C(=O)OCCCCC
not listed: [20]
inactive: all other assays above

CC(C)N1C(=O)c2ccccc2NS1(=O)=O
not listed: [18] | [20]
inactive: all other assays above

CC(Br)C(=O)O (stereo unspecified)
not listed: [20]
inactive: all other assays above

ClCc1cccnc1
not listed: [18] | [20]
inactive: all other assays above

Clc1ccccc1Cl
inactive and 54.9 µM (active): [5]
not listed: [18] | [19] | [20]
inactive: all other assays above

CCC[CH2][Sn]([Cl])([Cl])[Cl]
not listed: [18] | [20]
inactive: all other assays above

CCC12COCN1COC2
not listed: [20]
inactive: all other assays above

Oc1ccccc1Cl
not listed: [19] | [20]
inactive: all other assays above

CN(C)CCO
not listed: [18] | [20]
inactive: all other assays above

CN(C)[C@@H]1C(=O)C(C(N)=O)=C(O)[C@@]2(O)C(=O)C3=C(O)c4c(O)cccc4[C@@](C)(O)[C@H]3C[C@@H]12
not listed: [13] | [18] | [19] | [20]
inactive: all other assays above

O=c1[nH]c2ccccc2c(=O)o1
not listed: [20]
inactive: all other assays above

CC(C)OC(=O)Nc1ccccc1
not listed: [20]
inactive: all other assays above

COCCl
22.7 µM (active) and inactive: [10]
not listed: [19]
inactive: all other assays above
